Drawing on PubChem BioAssay AID504452 (The Scripps Research Institute Molecular Screening Center, 2011), this text covers activation (% of full agonist control) and activation (% of partial agonist control) for two compounds.

The target in this test is Peroxisome proliferator-activated receptor gamma (Homo sapiens) (UniProt P37231). Nature of the test: partial agonism at human PPARgamma receptor – cell-based, luciferase reporter, luminescence, primary screen (AID 504452).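 Also: Cos-1 cells carrying PPARgamma and a response element luciferase reporter.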 The note with it: cell-based PPARg luciferase reporter, at 5 µM, stronger effect = higher value; activation (% of full agonist control): measured here: relative to full agonist control. A general note: A reporter such as luciferase makes a cellular process visible.

The structures appear in SMILES notation. Activity calls are given as the source filed them. Rule as the data show it: active = activation above about 85%; inactive = the rest.

Chain of Peroxisome proliferator-activated receptor gamma (Homo sapiens) (P37231 whole entry, looked up): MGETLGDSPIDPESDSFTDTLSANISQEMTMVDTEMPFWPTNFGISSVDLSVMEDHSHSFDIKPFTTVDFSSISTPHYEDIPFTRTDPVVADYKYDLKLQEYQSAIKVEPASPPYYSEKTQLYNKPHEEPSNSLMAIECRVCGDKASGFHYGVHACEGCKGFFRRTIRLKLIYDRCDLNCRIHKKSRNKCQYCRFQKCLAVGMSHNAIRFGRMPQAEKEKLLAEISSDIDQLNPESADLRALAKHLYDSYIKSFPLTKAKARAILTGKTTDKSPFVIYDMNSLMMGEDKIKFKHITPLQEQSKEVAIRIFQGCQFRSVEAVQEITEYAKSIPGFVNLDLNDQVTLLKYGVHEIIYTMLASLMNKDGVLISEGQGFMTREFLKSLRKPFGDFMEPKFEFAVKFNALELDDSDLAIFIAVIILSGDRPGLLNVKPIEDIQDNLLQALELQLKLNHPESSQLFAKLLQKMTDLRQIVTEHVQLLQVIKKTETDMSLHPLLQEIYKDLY

As to `O=C(O)COc1ccccc1/C=C1\C(=O)NC(=O)N(CCC2=CCCCC2)C1=O`, the activation (% of full agonist control) stood at 33.7% and the activation (% of partial agonist control) was 74.6% (inactive).
`CC(=O)Nc1cc(C(=O)N2CCC3(CC2)OCCO3)ccc1Sc1ccc(F)cc1`: the activation (% of full agonist control) amounted to 37.4% and the activation (% of partial agonist control) is 82.7% (inactive).
